The panel holds about 79,000 compounds, 15% with a hit somewhere; the sample as a whole holds those more often. Values without a mark were called inactive. Rule as the data show it: active = growth inhibition above about 70%; inactive = the rest.
Assay: NCI Yeast Anticancer Drug Screen. Data for the rad50 strain (AID 155);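 also: 0% = growth of vehicle-only cultures of the same strain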
Conditions: S. cerevisiae rad50 strain growth inhibition, stronger effect = higher value; at 50.0 µM unless noted
Method in brief: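 Readout: growth inhibition relative to vehicle-treated cultures. Compound exposure was carried out in a genetically defined yeast strain deficient in DNA damage repair.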

| SMILES | growth inhibition [%] |
| --- | --- |
| CC1(C)N=C(N)N=C(N)N1c1ccc(N)cc1 | 1.7 |
| O=C(CC(=O)Nc1ccccc1Cl)NNC(c1cc(N=Nc2ccc(Br)cc2)ccc1O)P(O)O (configuration not stated) | 1.8 |
| COc1cc(C(=O)N2CCOC23CCN(Cc2ccccc2)CC3)cc(OC)c1OC | -1.5 |
| Cc1c(CCCl)c(N=P(c2ccccc2)(c2ccccc2)c2ccccc2)n2c(nc3ccccc32)c1C#N | 29.1 |
| CC(=O)OC1CCC(C(C)(C)C)CC1 (configuration not stated) | -12.8 |
| O=C1Nc2cc(Br)ccc2C1=O | 7.5 |
| N#C/C(=C/NC(N)=S)C(N)=O | -25.6 |
| C=Nc1ccc(Nc2ccccc2)cc1 | 5.7 |
| O=C(N/N=C/c1ccc2c(c1)OCO2)c1ccccc1 | 12.7 |
| CCCCCCCCC(=O)NCO | -17.8 |
| Cc1cc(S(=O)(=O)Nc2nc(N)nc(N3N=CCC3C)n2)c(SCC(=O)O)cc1Cl (configuration not stated) | -16 |
| CC1=C(C(=O)Nc2cc(=O)n(C)c(=O)n2C)C(c2ccco2)C(C(=O)Nc2cc(=O)n(C)c(=O)n2C)=C(C)N1 | -0.5 |
| COc1ccc(/C=N/N2CN(C(C)C(=O)O)B(NCCC(C)C)N=C2N)cc1OC (configuration not stated) | -0.5 |
| CCN(CCO)c1cccc(C)c1 | -12.2 |
| Nc1nc2ncc(COc3ccc(C(=O)O)cc3)nc2c(=O)[nH]1 | 18.8 |
| N#Cc1ccc(CC(=O)c2ccccc2)cc1 | -6.05 |
| O=[N+]([O-])c1cccnc1S(=O)(=O)c1ccccc1 | 36.9 |

From PubChem BioAssay (NCI)
